The full data set covers some 8,800 targets. This sample favours those with a hit. About 0.5% of all pairs of compound and target were hits.
How the values were obtained:
Experiment in all cases: log2 fold change, soluble protein after heating vs DMSO (PISA); higher = thermal stabilisation; K562 lysate, 10 uM; active = over 0.2 and 3.5 SD of the protein, either way, in both replicates (recomputed)
lapatinib = compound: CS(=O)(=O)CCNCc1ccc(-c2ccc3ncnc(Nc4ccc(OCc5cccc(F)c5)c(Cl)c4)c3c2)o1 [lapatinib]
Method in brief: (§1)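 Quantification was by TMTpro 16plex LC-MS/MS with equalised channel sums, applied to the supernatant after 21,000xg for 90 min. Samples were crude K562 extract at 1 mg/mL protein in PBS pH 7.4 with 1 mM MgCl2, treated with 10 μM compound for 30 min, heated for 3 min across 48°C-58°C, pooled and brought to 0.5% NP-40 at 4°C. Values are log-two fold changes in thermal stability relative to solvent controls, from duplicates.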

pictilisib = compound: CS(=O)(=O)N1CCN(Cc2cc3nc(-c4cccc5[nH]ncc45)nc(N4CCOCC4)c3s2)CC1 [pictilisib]
Method in brief: as §1

crizotinib = compound: C[C@@H](Oc1cc(-c2cnn(C3CCNCC3)c2)cnc1N)c1c(Cl)ccc(F)c1Cl [crizotinib]
Method in brief: as §1

[1] = compound: C[C@H](C1=CC=C(C=C1)C(=O)NC2=C3C=CNC3=NC=C2)N
Method in brief: as §1

duvelisib = compound: C[C@H](Nc1ncnc2nc[nH]c12)c1cc2cccc(Cl)c2c(=O)n1-c1ccccc1 [duvelisib]
Method in brief: as §1

gandotinib = compound: Cc1cc(Nc2cc(CN3CCOCC3)c3nc(C)c(Cc4ccc(Cl)cc4F)n3n2)n[nH]1 [gandotinib]
Method in brief: as §1

tozasertib = compound: Cc1cc(Nc2cc(N3CCN(C)CC3)nc(Sc3ccc(NC(=O)C4CC4)cc3)n2)n[nH]1 [tozasertib]
Method in brief: as §1

doramapimod = compound: Cc1ccc(-n2nc(C(C)(C)C)cc2NC(=O)Nc2ccc(OCCN3CCOCC3)c3ccccc23)cc1 [doramapimod]
Method in brief: as §1

bafetinib = compound: Cc1ccc(NC(=O)c2ccc(CN3CC[C@H](N(C)C)C3)c(C(F)(F)F)c2)cc1Nc1nccc(-c2cncnc2)n1 [bafetinib]
Method in brief: as §1

[2] = compound: Cc1cccc(CC(=O)N2CCc3c2ccc(-c2cn(C)c4ncnc(N)c24)c3F)n1
Method in brief: as §1

nilotinib = compound: Cc1cn(-c2cc(NC(=O)c3ccc(C)c(Nc4nccc(-c5cccnc5)n4)c3)cc(C(F)(F)F)c2)cn1 [nilotinib]
Method in brief: as §1

[3] = compound: Cc1nc(Nc2n[nH]c3c2CN(C(=O)N[C@H](CN(C)C)c2ccccc2)C3(C)C)c2sccc2n1
Method in brief: as §1

dasatinib = compound: Cc1nc(Nc2ncc(C(=O)Nc3c(C)cccc3Cl)s2)cc(N2CCN(CCO)CC2)n1 [dasatinib]
Method in brief: as §1

[4] = compound: Cc1ncc(-c2ccnc(Nc3ccc(S(C)(=O)=O)cc3)n2)n1C(C)C
Method in brief: as §1

[5] = compound: Cn1cc(-c2ccc3c(c2)CCN3C(=O)Cc2cccc(C(F)(F)F)c2)c2c(N)ncnc21
Method in brief: as §1

quisinostat = compound: Cn1cc(CNCC2CCN(c3ncc(C(=O)NO)cn3)CC2)c2ccccc21 [quisinostat]
Method in brief: as §1

tipifarnib = compound: Cn1cncc1[C@@](N)(c1ccc(Cl)cc1)c1ccc2c(c1)c(-c1cccc(Cl)c1)cc(=O)n2C [tipifarnib]
Method in brief: as §1

[6] = compound: NC(=O)Nc1cc(-c2cccc(F)c2)sc1C(=O)N[C@H]1CCCNC1
Method in brief: as §1

[7] = compound: NC(=O)c1cnc(N[C@@H]2CCCC[C@@H]2N)nc1Nc1cccc(-n2nccn2)c1
Method in brief: as §1

[8] = compound: NC1(c2ccc(-c3nc4ccn5c(=O)[nH]nc5c4cc3-c3ccccc3)cc2)CCC1
Method in brief: as §1

Measured: log2 fold change

ZC3H11A (UniProt O75152)
inactive: lapatinib -0.09 | pictilisib -0.046 | crizotinib -0.071 | [1] 0.222 | duvelisib 0.013 | gandotinib -0.12 | tozasertib 0.016 | doramapimod 0.013 | bafetinib -0.113 | [2] -0.134 | nilotinib -0.021 | [3] -0.006 | dasatinib -0.021 | [4] 0.041 | [5] -0.022 | quisinostat -0.094 | tipifarnib -0.007 | [6] 0 | [7] 0.004 | [8] 0.035

UQCC2 (UniProt Q9BRT2)
Chain of UniProt Q9BRT2 (Q9BRT2 whole entry, looked up): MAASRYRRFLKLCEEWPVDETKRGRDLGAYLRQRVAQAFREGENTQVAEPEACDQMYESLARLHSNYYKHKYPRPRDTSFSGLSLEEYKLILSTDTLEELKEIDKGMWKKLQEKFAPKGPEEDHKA
inactive: lapatinib 0.007 | pictilisib 0.009 | crizotinib 0.036 | [1] 0.158 | duvelisib 0.026 | gandotinib -0.091 | tozasertib -0.015 | doramapimod 0.014 | bafetinib 0.001 | [2] -0.093 | nilotinib -0.018 | [3] -0.006 | dasatinib 0.002 | [4] 0.012 | [5] -0.001 | quisinostat 0 | tipifarnib 0.058 | [6] -0.076 | [7] -0.005 | [8] 0.018

WDCP (UniProt Q9H6R7)
inactive: lapatinib -0.048 | pictilisib 0.017 | crizotinib -0.079 | [1] 0.022 | duvelisib 0.038 | gandotinib -0.058 | tozasertib -0.03 | doramapimod -0.02 | bafetinib -0.027 | [2] 0.002 | nilotinib -0.01 | [3] 0.001 | dasatinib -0.035 | [4] 0.006 | [5] -0.018 | quisinostat -0.107 | tipifarnib 0.009 | [6] 0.014 | [7] -0.069 | [8] 0.007

WDR20 isoform 7 (UniProt Q8TBZ3)
Chain of UniProt Q8TBZ3 (Q8TBZ3 whole entry, looked up): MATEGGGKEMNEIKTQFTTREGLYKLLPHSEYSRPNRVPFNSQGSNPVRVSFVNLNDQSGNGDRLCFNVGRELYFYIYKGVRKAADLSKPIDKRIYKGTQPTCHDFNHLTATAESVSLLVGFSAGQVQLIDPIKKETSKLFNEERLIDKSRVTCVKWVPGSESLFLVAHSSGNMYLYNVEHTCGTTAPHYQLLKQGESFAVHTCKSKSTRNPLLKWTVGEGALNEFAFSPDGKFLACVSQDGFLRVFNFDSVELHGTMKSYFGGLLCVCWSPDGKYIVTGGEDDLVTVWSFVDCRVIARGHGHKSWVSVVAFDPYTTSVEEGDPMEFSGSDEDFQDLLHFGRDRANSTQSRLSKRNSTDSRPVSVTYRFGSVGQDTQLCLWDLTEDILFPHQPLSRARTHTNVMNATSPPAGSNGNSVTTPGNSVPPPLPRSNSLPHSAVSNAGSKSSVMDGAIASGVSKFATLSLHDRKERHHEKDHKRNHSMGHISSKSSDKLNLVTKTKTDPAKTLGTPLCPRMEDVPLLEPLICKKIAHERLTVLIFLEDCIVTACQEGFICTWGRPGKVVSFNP
inactive: lapatinib 0.015 | pictilisib -0.006 | crizotinib -0.069 | duvelisib 0.043 | gandotinib -0.009 | tozasertib 0 | doramapimod -0.022 | bafetinib 0.07 | [2] 0.081 | nilotinib -0.001 | [3] 0.029 | dasatinib 0.055 | [4] -0.229 | [5] 0.038 | quisinostat 0.027 | tipifarnib -0.174 | [6] 0.009 | [7] -0.026 | [8] -0.042
active: [1] -0.416

WDR77 (UniProt Q9BQA1)
Chain of UniProt Q9BQA1 (Q9BQA1 whole entry, looked up): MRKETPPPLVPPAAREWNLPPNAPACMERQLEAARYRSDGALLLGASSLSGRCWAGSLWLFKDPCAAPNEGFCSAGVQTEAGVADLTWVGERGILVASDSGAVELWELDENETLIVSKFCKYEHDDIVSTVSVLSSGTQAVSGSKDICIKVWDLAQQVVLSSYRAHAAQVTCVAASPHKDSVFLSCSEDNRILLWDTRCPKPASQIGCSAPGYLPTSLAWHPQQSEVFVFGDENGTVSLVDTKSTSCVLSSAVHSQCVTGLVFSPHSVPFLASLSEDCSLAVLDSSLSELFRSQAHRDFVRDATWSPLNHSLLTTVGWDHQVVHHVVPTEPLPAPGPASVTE
inactive: lapatinib 0.012 | pictilisib 0.016 | crizotinib -0.027 | [1] 0.014 | duvelisib 0.119 | gandotinib -0.037 | tozasertib -0.005 | doramapimod 0.008 | bafetinib -0.024 | [2] -0.047 | nilotinib 0.056 | [3] 0.028 | dasatinib 0.093 | [4] 0 | [5] -0.013 | quisinostat 0.014 | tipifarnib 0.048 | [6] 0.006 | [7] -0.008 | [8] 0.039

YEATS4 (UniProt O95619)
Chain of UniProt O95619 (O95619 whole entry, looked up): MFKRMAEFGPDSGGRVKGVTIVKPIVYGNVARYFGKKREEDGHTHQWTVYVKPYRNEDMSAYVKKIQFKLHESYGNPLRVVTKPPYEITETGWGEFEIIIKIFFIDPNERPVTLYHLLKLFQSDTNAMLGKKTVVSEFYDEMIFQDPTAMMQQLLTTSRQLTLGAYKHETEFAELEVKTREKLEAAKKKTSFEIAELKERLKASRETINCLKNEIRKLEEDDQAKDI
active: [1] 0.609
inactive: lapatinib 0.023 | pictilisib 0.026 | crizotinib 0.02 | duvelisib -0.015 | gandotinib -0.126 | tozasertib -0.006 | doramapimod 0.064 | bafetinib -0.033 | [2] -0.083 | nilotinib 0.1 | [3] 0.154 | dasatinib 0.11 | [4] -0.196 | [5] 0.035 | quisinostat -0.038 | tipifarnib 0.071 | [6] -0.011 | [7] 0.018 | [8] 0.044

ZBTB33 (UniProt Q86T24)
Chain of UniProt Q86T24 (Q86T24 whole entry, looked up): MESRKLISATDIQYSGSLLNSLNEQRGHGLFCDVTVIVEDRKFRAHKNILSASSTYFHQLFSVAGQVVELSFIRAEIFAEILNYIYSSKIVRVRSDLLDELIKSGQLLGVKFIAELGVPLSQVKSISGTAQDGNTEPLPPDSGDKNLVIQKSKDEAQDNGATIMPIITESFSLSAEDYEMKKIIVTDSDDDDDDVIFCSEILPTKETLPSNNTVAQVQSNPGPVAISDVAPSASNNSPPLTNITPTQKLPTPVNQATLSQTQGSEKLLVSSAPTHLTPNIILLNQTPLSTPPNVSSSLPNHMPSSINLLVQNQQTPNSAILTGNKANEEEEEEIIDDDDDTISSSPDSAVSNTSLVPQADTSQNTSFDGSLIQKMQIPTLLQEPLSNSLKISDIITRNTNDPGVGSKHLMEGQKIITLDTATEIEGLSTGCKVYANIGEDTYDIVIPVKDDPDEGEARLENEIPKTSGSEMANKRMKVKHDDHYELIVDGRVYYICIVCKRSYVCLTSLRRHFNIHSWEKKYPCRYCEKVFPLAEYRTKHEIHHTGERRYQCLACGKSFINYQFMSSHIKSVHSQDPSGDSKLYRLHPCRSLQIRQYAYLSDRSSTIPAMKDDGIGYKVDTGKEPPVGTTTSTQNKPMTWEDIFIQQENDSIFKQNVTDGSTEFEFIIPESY
inactive: lapatinib 0.047 | pictilisib 0.149 | crizotinib -0.111 | [1] -0.165 | duvelisib -0.041 | gandotinib 0.028 | tozasertib 0.048 | doramapimod 0.022 | bafetinib 0.046 | [2] 0.048 | nilotinib -0.009 | [3] 0.084 | dasatinib -0.06 | [4] -0.052 | [5] 0.029 | quisinostat -0.08 | tipifarnib -0.083 | [6] 0.133 | [7] 0 | [8] -0.035

VAC14 (UniProt Q08AM6)
Chain of UniProt Q08AM6 (Q08AM6 whole entry, looked up): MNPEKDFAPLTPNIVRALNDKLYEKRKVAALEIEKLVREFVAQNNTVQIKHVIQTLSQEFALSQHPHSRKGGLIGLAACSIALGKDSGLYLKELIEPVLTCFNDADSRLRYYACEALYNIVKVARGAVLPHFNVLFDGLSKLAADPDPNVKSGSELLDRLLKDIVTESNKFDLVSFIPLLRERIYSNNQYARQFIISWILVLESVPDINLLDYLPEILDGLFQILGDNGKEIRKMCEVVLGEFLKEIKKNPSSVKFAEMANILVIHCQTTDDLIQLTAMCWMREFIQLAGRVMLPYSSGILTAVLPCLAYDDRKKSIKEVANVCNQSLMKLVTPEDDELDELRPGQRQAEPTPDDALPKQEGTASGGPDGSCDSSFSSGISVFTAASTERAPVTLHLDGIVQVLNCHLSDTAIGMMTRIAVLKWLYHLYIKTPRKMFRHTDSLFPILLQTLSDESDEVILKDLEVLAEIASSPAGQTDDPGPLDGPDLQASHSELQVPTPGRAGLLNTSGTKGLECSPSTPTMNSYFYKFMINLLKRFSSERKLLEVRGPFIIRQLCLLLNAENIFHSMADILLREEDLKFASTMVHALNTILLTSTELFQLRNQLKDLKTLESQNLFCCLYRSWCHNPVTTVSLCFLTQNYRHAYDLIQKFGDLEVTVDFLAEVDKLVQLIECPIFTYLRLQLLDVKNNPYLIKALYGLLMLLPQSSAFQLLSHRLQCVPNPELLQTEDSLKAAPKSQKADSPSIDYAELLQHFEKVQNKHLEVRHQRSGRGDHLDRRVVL
inactive: lapatinib -0.034 | pictilisib -0.005 | crizotinib -0.047 | [1] -0.028 | duvelisib -0.004 | gandotinib -0.069 | tozasertib -0.005 | doramapimod 0.037 | bafetinib -0.036 | [2] 0.067 | nilotinib -0.014 | [3] 0.018 | dasatinib -0.022 | [4] 0.009 | [5] 0.058 | quisinostat -0.07 | tipifarnib -0.059 | [6] 0.012 | [7] -0.002 | [8] -0.027

VPS41 (UniProt P49754)
Chain of UniProt P49754 (P49754 whole entry, looked up): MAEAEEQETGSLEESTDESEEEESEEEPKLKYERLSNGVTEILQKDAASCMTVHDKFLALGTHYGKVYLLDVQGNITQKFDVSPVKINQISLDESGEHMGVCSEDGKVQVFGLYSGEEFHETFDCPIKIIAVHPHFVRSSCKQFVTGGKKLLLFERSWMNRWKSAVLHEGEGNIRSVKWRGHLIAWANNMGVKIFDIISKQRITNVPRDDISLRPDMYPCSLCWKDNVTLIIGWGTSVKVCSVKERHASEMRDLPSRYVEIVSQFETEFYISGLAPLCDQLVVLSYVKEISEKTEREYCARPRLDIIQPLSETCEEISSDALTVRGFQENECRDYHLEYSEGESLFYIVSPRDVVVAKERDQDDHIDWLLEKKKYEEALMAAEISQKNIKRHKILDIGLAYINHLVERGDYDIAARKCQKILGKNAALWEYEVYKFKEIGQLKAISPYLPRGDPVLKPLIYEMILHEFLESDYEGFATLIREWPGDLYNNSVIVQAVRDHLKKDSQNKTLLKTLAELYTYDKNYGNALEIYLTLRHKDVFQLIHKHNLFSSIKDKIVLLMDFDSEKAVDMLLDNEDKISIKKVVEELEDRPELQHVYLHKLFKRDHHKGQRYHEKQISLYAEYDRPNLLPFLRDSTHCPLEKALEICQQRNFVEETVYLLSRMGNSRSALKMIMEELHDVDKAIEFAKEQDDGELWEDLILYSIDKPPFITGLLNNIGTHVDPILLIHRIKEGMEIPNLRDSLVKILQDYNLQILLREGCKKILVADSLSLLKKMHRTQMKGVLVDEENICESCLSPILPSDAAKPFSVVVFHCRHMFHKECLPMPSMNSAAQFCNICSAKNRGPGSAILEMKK
inactive: lapatinib -0.018 | pictilisib -0.046 | crizotinib -0.011 | [1] 0.079 | duvelisib -0.021 | gandotinib -0.093 | tozasertib 0.047 | doramapimod 0.023 | bafetinib -0.021 | [2] -0.05 | nilotinib 0.034 | [3] 0.014 | dasatinib -0.038 | [4] 0.001 | [5] 0.057 | quisinostat -0.048 | tipifarnib -0.029 | [6] 0.029 | [7] 0.001 | [8] -0.009

ZZEF1 (UniProt O43149)
inactive: lapatinib -0.023 | pictilisib -0.024 | crizotinib -0.092 | [1] -0.113 | duvelisib 0.028 | gandotinib 0.038 | tozasertib -0.011 | doramapimod 0.029 | bafetinib -0.083 | [2] 0.123 | nilotinib -0.022 | [3] 0 | dasatinib -0.018 | [4] 0.015 | [5] -0.006 | quisinostat -0.07 | tipifarnib 0.007 | [6] 0.008 | [7] 0.021 | [8] -0.03

YME1L1 (UniProt Q96TA2)
inactive: lapatinib -0.025 | pictilisib -0.034 | crizotinib -0.073 | [1] 0.01 | duvelisib -0.017 | gandotinib -0.112 | tozasertib 0.048 | doramapimod -0.023 | bafetinib -0.024 | [2] 0.055 | nilotinib 0.011 | [3] -0.06 | dasatinib 0 | [4] 0.026 | [5] -0.044 | quisinostat -0.045 | tipifarnib -0.019 | [6] 0.016 | [7] 0.06 | [8] -0.059

UNC13D (UniProt Q70J99)
Chain of UniProt Q70J99 (Q70J99 whole entry, looked up): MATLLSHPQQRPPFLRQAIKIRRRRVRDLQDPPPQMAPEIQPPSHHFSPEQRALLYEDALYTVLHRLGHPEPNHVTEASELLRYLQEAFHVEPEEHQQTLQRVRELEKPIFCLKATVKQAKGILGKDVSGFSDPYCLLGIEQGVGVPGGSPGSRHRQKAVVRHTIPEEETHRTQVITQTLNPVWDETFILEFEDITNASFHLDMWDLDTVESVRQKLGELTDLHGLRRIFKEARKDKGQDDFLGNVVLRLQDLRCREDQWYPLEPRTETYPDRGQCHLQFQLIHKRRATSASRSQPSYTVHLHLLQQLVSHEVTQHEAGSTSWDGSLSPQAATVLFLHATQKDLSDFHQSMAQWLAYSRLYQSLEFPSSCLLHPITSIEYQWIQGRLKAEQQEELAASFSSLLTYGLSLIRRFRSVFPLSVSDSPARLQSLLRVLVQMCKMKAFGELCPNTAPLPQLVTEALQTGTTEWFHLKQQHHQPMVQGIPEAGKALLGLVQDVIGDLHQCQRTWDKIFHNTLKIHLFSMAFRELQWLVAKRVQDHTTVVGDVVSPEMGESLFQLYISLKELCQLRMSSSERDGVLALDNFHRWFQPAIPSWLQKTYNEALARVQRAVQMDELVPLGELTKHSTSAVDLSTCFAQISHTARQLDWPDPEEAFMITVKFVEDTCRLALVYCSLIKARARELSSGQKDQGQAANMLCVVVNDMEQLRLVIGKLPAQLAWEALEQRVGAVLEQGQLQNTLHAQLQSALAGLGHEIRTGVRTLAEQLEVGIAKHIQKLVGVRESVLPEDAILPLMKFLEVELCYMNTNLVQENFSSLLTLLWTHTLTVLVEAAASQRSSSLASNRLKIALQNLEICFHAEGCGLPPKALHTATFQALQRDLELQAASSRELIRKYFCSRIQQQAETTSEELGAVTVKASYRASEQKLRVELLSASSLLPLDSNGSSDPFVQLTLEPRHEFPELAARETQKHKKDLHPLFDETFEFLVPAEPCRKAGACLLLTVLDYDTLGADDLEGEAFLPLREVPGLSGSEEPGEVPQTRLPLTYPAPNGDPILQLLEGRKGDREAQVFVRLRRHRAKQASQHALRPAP
inactive: lapatinib -0.032 | pictilisib -0.032 | crizotinib -0.038 | [1] 0.029 | duvelisib -0.039 | gandotinib -0.089 | tozasertib -0.015 | doramapimod 0.009 | bafetinib -0.066 | [2] 0.002 | nilotinib 0.043 | [3] -0.014 | dasatinib -0.05 | [4] 0 | [5] 0 | quisinostat -0.079 | tipifarnib -0.006 | [6] 0.05 | [7] 0.022 | [8] -0.024

USP10 isoform 2 (UniProt Q14694)
inactive: lapatinib -0.01 | pictilisib -0.015 | crizotinib -0.03 | [1] -0.024 | duvelisib 0.009 | gandotinib -0.046 | tozasertib -0.014 | doramapimod -0.016 | bafetinib -0.014 | [2] 0.028 | nilotinib -0.022 | [3] 0.013 | dasatinib -0.058 | [4] 0.013 | [5] -0.013 | quisinostat -0.081 | tipifarnib -0.007 | [6] 0.034 | [7] -0.011 | [8] -0.012

YES1 (UniProt P07947)
active: [6] 0.589
inactive: lapatinib 0 | pictilisib -0.063 | crizotinib -0.128 | [1] -0.101 | duvelisib -0.066 | gandotinib 0.212 | tozasertib -0.105 | doramapimod -0.005 | bafetinib 0.155 | [2] 0.092 | nilotinib 0.043 | [3] 0.008 | dasatinib 0.154 | [4] -0.104 | [5] -0.087 | quisinostat -0.084 | tipifarnib -0.157 | [7] 0.032 | [8] 0.054

ZNF346 (UniProt Q9UL40)
Chain of UniProt Q9UL40 (Q9UL40 whole entry, looked up): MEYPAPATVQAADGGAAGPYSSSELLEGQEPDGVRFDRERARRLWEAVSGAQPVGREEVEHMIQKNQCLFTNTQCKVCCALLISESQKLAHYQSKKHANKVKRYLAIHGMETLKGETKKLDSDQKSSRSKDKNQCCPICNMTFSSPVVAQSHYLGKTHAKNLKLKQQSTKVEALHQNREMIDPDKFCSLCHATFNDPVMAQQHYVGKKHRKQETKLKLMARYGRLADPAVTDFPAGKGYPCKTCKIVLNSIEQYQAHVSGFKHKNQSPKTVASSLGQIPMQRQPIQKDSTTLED
inactive: lapatinib 0.01 | pictilisib -0.008 | crizotinib 0.009 | [1] -0.01 | duvelisib -0.009 | gandotinib -0.026 | tozasertib 0.005 | doramapimod 0.02 | bafetinib -0.043 | [2] -0.072 | nilotinib -0.005 | [3] 0.02 | dasatinib -0.099 | [4] 0.021 | [5] 0.014 | quisinostat -0.014 | tipifarnib 0.015 | [6] 0.005 | [7] 0.011 | [8] 0.01

YTHDC2 (UniProt Q9H6S0)
inactive: lapatinib -0.029 | pictilisib -0.007 | crizotinib -0.042 | [1] 0.023 | duvelisib 0.032 | gandotinib -0.013 | tozasertib -0.03 | doramapimod 0.007 | bafetinib -0.022 | [2] -0.066 | nilotinib 0.006 | [3] -0.001 | dasatinib -0.043 | [4] 0.03 | [5] 0.03 | quisinostat -0.046 | tipifarnib 0.022 | [6] 0.06 | [7] -0.007 | [8] -0.054

From the supplement of paper PMC10849652
